Source: PubChem BioAssay

How the values were obtained:
[1] = NFkB reporter suppression in cystic fibrosis bronchial cells – cell-based, uHTS hits, panel, cytotoxicity readout, dose response (AID 624344); conditions: CF bronchial epithelial cells, PAF-induced NFkB reporter inhibition, with PAF, run 1; at 79 µM (top of the series) unless noted
[2] = as above; conditions: CF bronchial epithelial cells, PAF-induced NFkB reporter inhibition, with PAF, run 2; at 79 µM (top of the series) unless noted

Row | Structure (SMILES) | inhibition [1] | inhibition [2]
1 | Oc1ccc(Cl)cc1Cc1cc(Cl)ccc1O | 103% | 107%
2 | CC(C)c1nc(Cl)c(C#N)c2c1CCCC2 | 96.5% | 112%
3 | COc1cc2c(c(OC)c1OC)-c1ccc(SC)c(=O)cc1C(NC(=O)C(F)(F)F)CC2 (stereo unspecified) | 72.8% | 79%
4 | Cc1ccnc(NC(=O)Cc2ccc(-c3ccccc3)cc2)c1 | 111% | 105%
5 | CC(C)C[C@@H](CN1CCC[C@@H]1CN1C(=S)NC[C@@H]1Cc1ccc(O)cc1)N1C[C@H](Cc2ccc(O)cc2)N(CC2CCCCC2)C1=S | 105% | 118%
6 | C=CCN1c2ccccc2[C@]23C[C@@H](C(=O)OC)N(C(=O)c4ccc(Br)cc4)C2=NC(C(=O)OC)=C(C(=O)OC)[C@H]13 | 115% | 101%
7 | CCn1c2ccccc2c2cc(/C=N/O)ccc21 | 114% | 105%
8 | CC1=C(C(=O)OCc2ccc3c(c2)OCO3)C(c2ccc(O)c([N+](=O)[O-])c2)NC(=O)N1 (stereo unspecified) | 94.5% | 89%
9 | CC1C(c2ccccc2)OCCN1C(=S)Nc1ccc(S(=O)(=O)N2CCCCC2)cc1 (stereo unspecified) | 100% | 106%
10 | COC(=O)N1C(=O)[C@@](c2ccccc2)(C(C)C)N1C(=O)OC | 107% | 104%
11 | C=C1C(=O)C2=CC1CCC(=O)C1(C)CCC(OC(C)=O)C(C)(C)C1CC2O (stereo unspecified) | 94.6% | 107%
12 | CCOC(=O)Nc1nc(-c2ccccc2)c(C(=O)c2ccccc2)s1 | 99.4% | 78.8%
13 | COc1ccc(OC)c(C2CC(=O)c3c([nH]c(C(=O)OC(C)C)c3C)C2)c1 (stereo unspecified) | 51.7% | 64.2%
14 | C=CCn1c(Oc2ccccc2F)nc2c1c(=O)n(C)c(=O)n2C | 95.6% | 93.3%
15 | Cc1ccc(CNc2ncnc3ccc(-c4ccc(CO)o4)cc23)o1 | 101% | 99.1%
16 | c1ccc(-c2nc3nonc3nc2-c2ccccc2)cc1 | 102% | 109%
17 | CC(=O)Nc1ccc(S(=O)(=O)N2c3ccccc3C(C)=CC2(C)C)cc1 | 93.9% | 56.4%
18 | COc1ccc(COC(=O)C2=C(C)NC(=O)NC2c2ccc(OC)cc2)cc1 (stereo unspecified) | 76.8% | 78%
19 | c1cncc(-c2ccc3ncnc(NCc4ccc5c(c4)OCO5)c3c2)c1 | 112% | 101%
20 | O=C1NC(=S)N/C1=C/c1cccnc1 | 97.5% | 103%
21 | COc1ccc(-c2cc(=O)oc3cc(O)ccc23)cc1 | 105% | 103%
22 | CCOc1ccc(-n2c(C)c(C(C)=O)c3cc(OC(C)=O)ccc32)cc1 | 89% | 90%
23 | c1ccc2c(c1)Nc1ccncc1S2 | 114% | 106%
24 | CCOC(=O)Cc1nnc2c(Nc3ccc(Cl)cc3)nc3nonc3n12 | 110% | 101%

Row | Structure (SMILES) | inhibition [1] | inhibition [2]
25 | O=[N+]([O-])c1cc([N+](=O)[O-])c2oc(-c3ccccc3)c(Br)c2c1O | 112% | 107%
26 | COc1cccc(/C=N/n2c(C3CCCCC3)n[nH]c2=S)c1 | 97.2% | 106%
27 | CC1(O)CC(c2ccc(Cl)cc2)=NN1C(=O)c1ccc(Cl)cc1 (stereo unspecified) | 109% | 78.5%
28 | O=[N+]([O-])c1ccc(Oc2ccc(F)cc2)c2ccncc12 | 99.2% | 97.3%
29 | C=C1C(=O)[C@]23C[C@H]1CC[C@H]2[C@]1(C)[C@@H](O)CC[C@@](C)(C(=O)O)[C@H]1C[C@@H]3O | 98.4% | 103%
30 | CC1C(=O)N(Cc2cn(Cc3ccco3)nn2)CCS(=O)(=O)N1Cc1ccc(-c2ccccc2C(F)(F)F)cc1 (stereo unspecified) | 97.9% | 114%
31 | Cc1ccnc(Nc2nc(-c3sc(C)nc3C)cs2)c1 | 107% | 104%
32 | ON=C1c2ccccc2-c2ccccc21 | 95.8% | 106%
33 | COc1cc(C(=O)c2cc3c(cc2C)OCO3)cc(OC)c1OC | 48.2% | 51.8%
34 | Clc1ccc(CSc2nnc(-c3ccncc3)o2)cc1 | 102% | 83.7%
35 | COc1ccc2c(=O)cc(-c3ccncc3)oc2c1OC | 116% | 103%
36 | COCCCN=C1NN=C(c2cc(C)n(Cc3ccccc3Cl)c2C)CS1 | 88.6% | 106%
37 | CN(C)c1ccc(-c2nn3c(-c4ccccc4Cl)nnc3s2)cc1 | 102% | 65.9%
38 | Cn1cccc1C(=O)NC(=O)COC(=O)c1ccc(S(C)(=O)=O)c([N+](=O)[O-])c1 | 92.6% | 98.1%
39 | COc1ccc(S(=O)(=O)N(C(C)=O)c2ccc(OC(C)=O)c3ccccc23)cc1[N+](=O)[O-] | 59.1% | 99.4% [at 39.5 µM]
40 | O=C(NNC(=S)Nc1cccc(C(F)(F)F)c1)c1cccc(Cl)c1 | 115% | 93.8%
41 | COc1ccc(C(=O)N[C@H](C(=O)Nc2nc3ccccc3[nH]2)C(C)C)cc1 | 99.8% | 102%
42 | Cc1ccsc1CN(C)c1ncnc2ccc(-c3ccoc3)cc12 | 91.6% | 93.8%
43 | c1nc(N2CCOCC2)c2c3c(sc2n1)CCCC3 | 98.5% | 107%
44 | CCN(CC(=O)Nc1ccc(OC)cc1)C(=O)c1cc(-c2cccs2)nn1-c1ccccc1 | 99.6% | 98.4%
45 | COc1cc(O)c(CC=C(C)C)c(O)c1C(=O)CCc1ccc(O)cc1 | 112% | 104%
46 | COc1ccc(-n2nc(C(=O)NCC(=O)Nc3cc(OC)c(OC)c(OC)c3)c3ccccc3c2=O)cc1Cl | 96.2% | 95.1%
47 | Cc1ccc(NC(=O)Nc2cccc([N+](=O)[O-])c2)cc1F | 102% | 113%
48 | Cc1ccc(C(C(=O)NCc2ccccc2)N(Cc2cccs2)C(=O)c2ccc3c(c2)OCCO3)cc1 (stereo unspecified) | 106% | 98.3%
